NS1 inh – qHTS Assay for Inhibitors of Influenza NS1 Protein Function; 270,000 tested, 0.4% active; Potency, µM (highest dose often 46.1 µM), for inactives: at the highest dose activity, positive = more growth; calls by dose curve; note: potency is the fitted concentration of half-maximal effect; actives are rising curves; nearly all actives have a fitted effect of over 50% in size
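Recovery from NS1-induced slow growth read by OD600 in budding yeast switched to galactose assay medium (pH 6.0, -URA) at 1:100 dilution. Compound 23 nl per well; the matching strain lacking NS1 serves as control.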
Sm TGR block – qHTS Assay for the Inhibitors of Schistosoma Mansoni Peroxiredoxins. purified TGR, DTNB reduction, TNB absorbance 405 nm. 360,000 tested, 3% active. Potency, µM (series often up to 114 µM), without a hit: top-dose activity change, negative = inhibition, most hits filed as inhibitors. AID 485364, 2010; note: potency is the fitted concentration of half-maximal effect; % is set by controls: 0 for no effect and ±100 for the full control effect; nearly all actives have a fitted effect of over 60% in size
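Kinetic colorimetric format: TGR-catalysed, NADPH-driven DTNB reduction monitored via TNB absorbance. Enzyme dispensed at 20 nM; compound exposure 15 min at room temperature before reaction start.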
Cycloheximide cs – Cycloheximide Counterscreen for Small Molecule Inhibitors of Shiga Toxin; 300,000 tested, 12% active; cell reporter, cycloheximide protein synthesis inhibition counterscreen; max response, %; in the data active = max response mostly above about 13%, no sharp cut-off; inactive = mostly below about 14%; note: read at 38.3 µM for the half of the compounds with a filed dose; 0% is about no effect
Shiga inhibitor – A qHTS for Small Molecule Inhibitors of Shiga Toxin; 290,000 tested, 9.2% active; Vero cells, Shiga toxin protein synthesis inhibition reporter; inhibition, % at 38.7 µM; in the data active = inhibition mostly above about 28%, no sharp cut-off; inactive = mostly below about 43%; note: 0% is about no effect
Pf growth 48h – Primary qHTS for delayed death inhibitors of the malarial parasite plastid, 48 hour incubation; P. falciparum luciferase growth in erythrocytes, 48 h; Potency, µM (series often up to 28.7 µM), for the others: at the top dose activity change, negative = inhibition, actives largely listed as inhibitors; 310,000 tested, 5.9% active; AID 504832, 2011; note: potency is the fitted concentration of half-maximal effect; % is set by controls: 0 for no effect and ±100 for the full control effect
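Luciferase-expressing P. falciparum in infected erythrocytes (2% hematocrit, 0.1% parasitemia final) in RPMI 1640/0.5% Albumax were exposed to compound for 48 hours at 37 C, 5% CO2; growth read as luminescence.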
Pf growth 96h – Primary qHTS for delayed death inhibitors of the malarial parasite plastid, 96 hour incubation | P. falciparum luciferase reporter growth, 96 h | Potency, µM (titrated, usually from 28.7 µM), for the others: at the highest dose activity change, negative = inhibition, usual class: inhibitors | 320,000 tested, 6.9% active | AID 504834, 2011; note: potency is the fitted concentration of half-maximal effect; % is set by controls: 0 for no effect and ±100 for the full control effect
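Compounds incubated with erythrocytes infected by luciferase-expressing P. falciparum (2% hematocrit, 0.05% parasitemia final) for 96 hours, 37 C in 5% CO2. Growth inhibition scored as decreased luciferase luminescence.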
The depositor's hits bear a star; i = inactive; ? = inconclusive; · = not tested or not shown; [ ] = remark or other dose. An excerpt weighted towards active compounds, which were near 21% of everything screened. Unless noted, calls come from the whole dose curve; as a rule, active = well fitted curve in the direction sought with a large enough effect; inconclusive = small, poorly fitted or top-dose-only effect, or another doubt; inactive = no such curve, though single readings can be large; an effect the other way counts as inactive or inconclusive.

SMILES	NS1 inh	Sm TGR block	Cycloheximide cs	Shiga inhibitor	Pf growth 48h	Pf growth 96h
Cc1csc(Nc2ccccc2)[n+]1C	·	3%	36*	67	36%	38%
C/C(Cn1cnc([N+](=O)[O-])n1)=N\NC(=O)c1ccncc1	-1%	0%	4	16	17%	18%
Cc1oc(-c2ccccc2)nc1Cn1cccc1C1=NC(c2ccccc2)CO1 (centres undefined)	-33%	14%	-2	-3	?	5.2µM*
CCC(=O)N1CCC2(CC1)Oc1ccc(Cl)cc1C(=O)C21CC(c2ccc(Cl)cc2)=NO1 (centres undefined)	-17%	-12%	0	-7	?	?
CN(C(=O)Nc1ccc(Cl)cc1Cl)C1CCCC1	9%	11%	18*	44*	150%	42%
O=C(Cc1ccc([N+](=O)[O-])cc1)NCc1cccnc1	12%	-1%	0	-4	31%	-11%
O=C(COC(=O)c1ccccc1)NCCC1=CCCCC1	·	-3%	14*	13	17%	28%
CCCc1cc(C(=O)Nc2ccccc2SC)no1	-41%	9%	62*	88*	109%	?
O=C(COC(=O)COc1ccccc1)Nc1cccc([N+](=O)[O-])c1	0%	5%	2	-13	39%	57%
CCn1c(NC(=O)Nc2cccc(C)c2C)cc2sccc21	12%	-4%	-4	13	·	13µM*
O=C1CC(c2ccc3c(c2)OCCO3)Oc2ccccc21 (centres undefined)	-10%	-14%	52*	80*	202%	191%
CC(C)C[C@H](N)CSSC[C@@H](N)CC(C)C	-7%	·	·	·	·	·
CCN(Cc1ccccc1)c1ncnc2c1nnn2C	·	12%	·	·	·	·
C/C(CC(=O)Nc1ccc2c(c1)OCCO2)=N\NC(=O)COc1ccccc1	-1%	-19%	10	15	42%	?
COc1ccccc1CNC(=O)CCCc1ccccc1	2%	-6%	23*	65*	5%	-6%
CSc1nc2ncc(C(=O)O)c(N)n2n1	·	?	7	2	-11%	45%
COc1ccc2[nH]cc(C(=O)CN3CC(C)CC(C)C3)c2c1 (centres undefined)	-2%	-30%	-3	7	-6%	19%
CC(C)(C)CC(=O)N1CCN(c2ccc(S(=O)(=O)N3CCOCC3)cc2[N+](=O)[O-])CC1	·	-22%	·	·	?	?
CC1(C)CC(=O)C=C(NCCN2CCN(C(=S)Nc3ccccc3)CC2)C1	2%	-5%	6	-10	?	?
COC(=O)c1cccc(NC(=O)C2COc3ccccc3O2)c1 (centres undefined)	-21%	5%	33*	66*	147%	·
CCOC(=O)c1c(C)oc2ncnc(Nc3cc(C)cc(C)c3)c12	·	2%	·	·	·	·
CCC(C)(C)NC(=O)COc1ccc(OCc2ccccc2)cc1	·	-8%	16	27	7%	-2%
Cn1nnnc1SCC(=O)c1cccs1	-12%	40µM*	18	-4	4%	31%
Cc1ccc(-c2c(C(=O)N/N=C/c3ccoc3)nnn2-c2nonc2N)cc1	-1%	4%	9	11	9.3µM*	3.3µM*
O=C(Cn1c2[n+](c3ccc(C(F)(F)F)cc31)CCCCC2)Nc1ccccc1	20%	-8%	-3	9	?	?
SMILES	NS1 inh	Sm TGR block	Cycloheximide cs	Shiga inhibitor	Pf growth 48h	Pf growth 96h
Cc1nc(C)c(-c2nnc(-c3ccccc3Cl)o2)cc1C(=O)NN	21%	0%	-3	4	?	?
CC(=O)Nc1nnc(CSCc2ccccc2F)s1	0%	5%	23*	28	13%	8%
CC(=O)Nc1ccc(NC(=O)C(Cc2ccccc2)NS(=O)(=O)c2ccc3c(c2)oc(=O)n3C)cc1 (centres undefined)	·	-12%	·	·	·	·
COc1ccc(/C=N/NC(=O)c2ccccc2OCc2ccccc2)c(OC)c1	-17%	2%	30*	64*	?	11%
COc1ccccc1/C=N/NC(=O)CSc1ccc2ccccc2n1	-15%	0%	25*	70*	20%[0.00184 µM]	-3%
CCCCOc1ncnc2c1[nH]c1ccccc12	-98%	3%	22*	37*	?	0%
COc1cc(C(=O)N(CCN(C)C)CC2CCCN(Cc3ccccc3F)C2)ccc1C (centres undefined)	15%	-12%	-1	10	10µM*	-17%
CC1CCCC(C)N1/N=C/c1ccc(C#N)cc1 (centres undefined)	4%	14%	26*	58	3%	118%
CC1CC(OCC(O)C[N+]2(C)CCOCC2)CC(C)(C)C1 (centres undefined)	·	0%	-5	8	?	?
CCn1cnc2c(Nc3cc(F)cc(F)c3)nc(C#N)nc21	·	-31%	·	·	0.83µM*	0.29µM*
O=C(Nc1ncccc1O)c1cccc(S(=O)(=O)N2CCCc3ccccc32)c1	·	-16%	·	·	-5%	-49%
Cc1ccc(N(CC(O)COCc2ccco2)S(=O)(=O)c2ccc(C)cc2)cc1 (centres undefined)	?	8.9µM*	2	3	42%	?
O=C(N/N=C/c1c[nH]c2ccccc12)C1COc2ccccc2O1 (centres undefined)	-6%	-8%	-4	-9	-4%	10µM*
N#C/C(=C\c1cccs1)Sc1nc2ccccc2s1	-39%	-7%	31*	44*	14%	-19%
CCn1c(C)nc2cc(-c3nc4n(n3)Cc3ccccc3-4)ccc21	-14%	0%	-10	-22	0.19µM*	0.21µM*
COC(=O)c1cc(C)nc2c1c(=O)nc(SCc1cccc(C(F)(F)F)c1)n2C1CC1	·	-9%	·	·	·	·
CC[n+]1ccc(C(=O)NCc2ccccc2)cc1	·	-1%	-2	-7	249%	2%
O=C(NCCCN1CCOCC1)c1ccc2c(c1)N(Cc1ccc(F)cc1)CCS2	-2%	-4%	-2	-8	?	?
Cc1ncsc1C(=O)Nc1nc2c(s1)CC(C)CC2 (centres undefined)	-62%	-8%[11.4 µM]	27*	82*	·	·
CCOc1ccc2nc(SCC(=O)NC(=O)NCc3ccco3)sc2c1	-3%	-2%	3	2	-1%	34%
CCc1nnc(NC(=O)c2ccc(NC(=O)C(C)C)cc2)s1	0%	15%	41*	99*	40%	26%
CC(C)OCCCNC(=O)CCCn1c(SCC(N)=O)nc2c(sc3ccccc32)c1=O	·	7%	·	·	·	·

Compound activity deposited in PubChem BioAssay by National Center for Advancing Translational Sciences (NCATS).
